The whole screen tested about 52,000 compounds, of which about 1,700 (3.3%) were called active. This is one part of a sample in which actives are shown more often than they occur. No stated cut-off is given here; in the data, active means survival mostly below about 52% (no sharp cut-off); inactive means mostly above about 56%.

For this assay, the system named is Wild type. Put plainly: growth inhibition of S. aureus wild type versus tarO mutant, primary screen, teichoic acid synthesis inhibitors, RN4220, OD600 (AID 463173). The following applies: S. aureus RN4220 wild type/DeltatarO growth, OD600, 18 h, active compounds read low, screened at 18.75 µg/mL (by protocol).
For `Cc1cccc(NC(=O)c2ccc3oc(=O)c(S(=O)(=O)c4ccc(F)cc4)cc3c2)c1C`, the survival was 127% (inactive).

For the molecule `Cn1nc(C(=O)N2CCN(c3cccc(Cl)c3)CC2)c2c1-c1ccccc1S(=O)(=O)C2`, the survival was 46% (inactive).

For the molecule `CCc1cccc(NC(c2ccccc2)c2nnc(-c3ccccc3F)o2)c1` (configuration not stated), the survival was 1% (active).

Turning to `CCS(=O)(=O)c1ccccc1C(=O)N(Cc1cccnc1)c1nc2cc(C)c(C)cc2s1`, the survival is 118% (inactive).

In the case of `COC(=O)c1c(NC(=O)COc2c(C)cccc2C)sc2c1CCCC2`, the survival is 6% (active).

For `CCOc1ccc(CNC(=O)c2ccc3c(c2)nc2n3CCC(C)C2)cc1OC` (configuration not stated), the survival is 73% (inactive).

Regarding `CCN(C(=O)CSc1nnc(-c2cc(OC)c(OC)c(OC)c2)o1)c1ccccc1`, the survival was 87% (inactive).

`COc1ccc(-c2nc(SCC(=O)N3CCN(c4ccc(F)cc4)CC3)n[nH]2)cc1`: the survival was 85% (inactive).

On to `Cc1cccc(-c2nc(CCNC(=O)COc3ccccc3)cs2)c1`, for which the survival is 73% (inactive).

As to `CCS(=O)(=O)N1CCN(Cc2ccccc2)CC1`, the survival was 119% (inactive).

In the case of `CCCCN1CC(c2nc3ccccc3n2CCCCOc2ccc(C)c(C)c2)CC1=O` (configuration not stated), the survival was 24% (inactive).

Regarding `CCOC(=O)c1cc(S(=O)(=O)Nc2cc(F)ccc2C)[nH]n1`, the survival is 75% (inactive).

Consider `CC(C)Oc1ccc(CNS(=O)(=O)c2cnc(N)nc2)cc1`, for which the survival was 111% (inactive).

For the molecule `Cn1c(C(=O)NCCc2ccccc2)cc2c(=O)n3ccccc3nc21`, the survival is 80% (inactive).

Take `CC1CCN(CC(=O)N2CCCc3c2c(=O)oc2ccc(OCc4ccccc4)cc32)CC1`: the survival was 86% (inactive).

Consider `O=C(NCC1COc2ccccc2O1)c1cn(Cc2ccc(F)cc2)nn1` (configuration not stated), for which the survival was 107% (inactive).

Turning to `Cc1cccc(OCCCCn2c(C3CC(=O)N(c4ccccc4Cl)C3)nc3ccccc32)c1` (configuration not stated), the survival was 17% (active).

Consider `Cc1ccc(C)c(CSc2nc3ccncc3n2Cc2nc(-c3ccccc3Cl)oc2C)c1`, for which the survival was 61% (inactive).

Regarding `NS(=O)(=O)c1ccc(CCNC(=O)CCn2c(=O)c3cccn3c3cccnc32)cc1`, the survival was 92% (inactive).

As for `COc1ccc(-c2ccnc3c(-c4ccc(F)cc4)c(C)nn23)cc1OC`, the survival was 79% (inactive).

Consider `COc1ccccc1N1CCN(c2ncnc3c2nnn3C)CC1`, for which the survival is 129% (inactive).

For `CCOC(=O)c1cc(-c2ccccc2)n(-c2cccc(C(=O)Nc3cccc(SC)c3)c2)c1C`, the survival is 0% (active).

For `Nn1cnnc1SCC(=O)N(C1CCCCC1)C1CCCCC1`, the survival was 107% (inactive).

In the case of `COc1cc(NC(=O)C2CCN(c3nc4ccccc4nc3C(F)(F)F)CC2)cc(OC)c1`, the survival is 78% (inactive).

On to `COc1ccc(NC(=O)C2CCN(S(=O)(=O)c3c(C)noc3/C=C/c3ccco3)CC2)cc1`, for which the survival was 128% (inactive).

`O=C(Nc1cccc(C(F)(F)F)c1)c1cccs1`: the survival was 116% (inactive).

Regarding `CCc1ccc(-c2[nH]c3c(c2-c2c(-n4cccc4)n(C)c(=O)n(C)c2=O)c(=O)n(C)c(=O)n3C)cc1`, the survival is 105% (inactive).

As to `Cc1nc2nc(NC(=O)c3ccc(Cl)cc3)[nH]n2c(=O)c1Cc1ccccc1`, the survival was 93% (inactive).

On to `NC(=O)CSc1ncc2c(n1)-c1ccccc1N(Cc1ccccc1)S2(=O)=O`, for which the survival is 69% (inactive).

In the case of `Cc1ccc2[nH]c3c(=O)n(CC(=O)N(C)Cc4ccccc4)ncc3c2c1`, the survival is -3% (active).

In the case of `CCNC(=S)N1CCC(n2cnc3ccccc32)CC1`, the survival is 98% (inactive).

Turning to `COc1ccc(CCNc2nc(-c3ccc(F)cc3)cc(C(F)(F)F)n2)cc1OC`, the survival is 142% (inactive).

As to `Cc1cccc(CCNC(=O)CN(c2ccc(C(C)C)cc2)S(=O)(=O)c2c(C)nn(C)c2C)c1`, the survival was 87% (inactive).

Take `CCS(=O)(=O)N1CCc2cc(C(=O)Nc3ccc(OC)cc3OC)ccc21`: the survival was 88% (inactive).

As for `Cc1cc(OCCCn2c(CCNC(=O)C3CCCCC3)nc3ccccc32)ccc1Cl`, the survival was 0% (active).

As to `CC(C)Cn1c(=O)c2ccccc2n2c(CCC(=O)NCc3ccc(Cl)cc3)nnc12`, the survival is 92% (inactive).

Turning to `Cc1ccc(NC(=O)c2c(NC(=O)C(F)(F)F)sc3c2CCCCC3)cc1`, the survival is -3% (active).

With `CCCn1cc(S(=O)(=O)c2ccc(OC)cc2)c(=O)c2cc(F)c(N3CCCC(C)C3)cc21` (configuration not stated), the survival was 71% (inactive).

Take `Nc1nn(-c2ccccc2)nc1C(=O)OCc1c(F)cccc1Cl`: the survival is 61% (inactive).

Turning to `Cc1ccc(C)c(NC(=O)c2nnn(CC(=O)Nc3cccc(C)c3C)c2N)c1`, the survival was 88% (inactive).

For the molecule `COc1ccc(C(=O)Nc2cccc(C(=O)OCc3cc(=O)n4nc(C5CC5)sc4n3)c2)cc1`, the survival was 111% (inactive).

Take `COc1cccc(Nc2cc(-c3ccccc3)nc(C)n2)c1`: the survival is 49% (inactive).

`COc1ccc(-c2cc(C(F)(F)F)nc(SCC(=O)N3CCCCC3)n2)cc1`: the survival is 97% (inactive).

For `C=C(C)CSc1nc2sc3c(c2c(=O)n1-c1ccccc1)CCC(C)C3` (configuration not stated), the survival was 67% (inactive).

Take `COc1cccc(C(=O)Nc2cccc(C(=O)OCc3cc(=O)n4c(C)csc4n3)c2)c1`: the survival is 133% (inactive).

Take `COc1ccccc1Nc1nc(-c2ccccc2F)nc2ccccc12`: the survival is 73% (inactive).

With `O=C(CSc1ncccn1)NCCC1=CCCCC1`, the survival is 112% (inactive).

On to `Cc1[nH]c2ccc(Cl)cc2c(=O)c1CN1CCN(C)CC1`, for which the survival was 109% (inactive).

As for `COc1ccc(-n2ncc(C(=O)N3CCc4ccccc4C3)c2C2CCN(C(=O)OC(C)(C)C)CC2)cc1`, the survival is 63% (inactive).

For the molecule `CC(C)c1ccc2oc(-c3ccc(NC(=O)c4cc5ccccc5o4)cc3)nc2c1`, the survival was 61% (inactive).

Consider `CCc1ccccc1NC(=O)CCNS(=O)(=O)c1ccc2c(c1)CCCC(=O)N2`, for which the survival was 73% (inactive).

Take `Cc1cc(C)c2oc(-c3cccc(NC(=O)c4ccc(Br)o4)c3)nc2c1`: the survival was 45% (inactive).

`CCCCCOC(=O)CSc1ncnc2c1sc1nc(N3CCOCC3)c3c(c12)CCCC3`: the survival is 61% (inactive).

For `Cc1cc(C)cc(NC(=O)N2CCC(CN3CCc4ccccc4C3)CC2)c1`, the survival is 81% (inactive).

With `COc1ccc(CCC(=O)NCc2nc3cccnc3n2Cc2cccc(OC)c2)cc1`, the survival is 73% (inactive).

With `C=Cc1ccc(Cn2c(=O)cc(C)c3c(C)nn(-c4ccccc4)c32)cc1`, the survival was -1% (active).

Regarding `CCc1ccccc1NC(=O)CN1C(=O)COc2ccc(S(=O)(=O)Nc3ccccc3)cc21`, the survival is 64% (inactive).

These data come from PubChem BioAssay AID463173 (ICCB-Longwood Screening Facility, Harvard Medical School, 2010).
